We go through 23 compounds from the supplement of paper PMC10037445.

The test system of assay [1] is RAW-Dual. As to the kind of experiment: IRF Lucia reporter activity, fold change vs agonist alone; cytotoxicity flag (confluency mask): not cytotoxic; higher = enhanced IRF activity. In a few lines: (§1)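 RAW-Dual macrophages were seeded in DMEM at 50,000 cells/well in 384-well plates, given 50 nL of library stock by pin tool, and given a PRR agonist 1 h later. Plates were held at 37 °C, 5% CO2 for 20 hours, after which supernatant was read for IRF by QuantiLuc luminescence and for NF-κB by QuantiBlue absorbance at 620 nm. Reporter activity is expressed as fold change over wells that received agonist alone. A well was called cytotoxic when IncuCyte confluency fell below 70% of agonist controls in both mask sets.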

In assay [2] the test system is RAW-Dual. Briefly: IRF Lucia reporter activity, fold change vs agonist alone; higher = enhanced IRF activity. To be noted: agonist: MPLA (TLR4) […]. In a few lines:
as §1

Assay [3] relates to RAW-Dual. As to the kind of experiment: IRF Lucia reporter activity, fold change vs agonist alone; cytotoxicity flag (confluency mask): cytotoxic (confluency <70% of control); higher = enhanced IRF activity. In a few lines:
as §1

The mark [4] stands for this setting: agonist: 3'3'-cGAMP (STING) 10 ug/mL.
Setting [5] is: library stock concentration (final ~1000-fold dilution): 10 mM, cytotoxicity flag (confluency mask): not cytotoxic.

Over roughly 2,900 compounds, “IRF Lucia reporter activity, fold change vs agonist alone” has its median near 0.9; the highest 2% begin near 2.8. The entries come from a sample that favours the highest values as a whole.

For `COc1ccc2cc1Oc1ccc(cc1)CC1c3cc(c(OC)cc3CCN1C)Oc1c(OC)c(OC)cc3c1C(C2)N(C)CC3` (stereo not given) (library stock concentration (final ~1000-fold dilution): 10 mM), the “IRF Lucia reporter activity” value with RAW-Dual [1] (setting [4]) worked out at 1.01; in the assay on RAW-Dual [1] (agonist: LPS (TLR4) 0.1 ug/mL), 0.352.

With `COc1ccc2cc1Oc1ccc(cc1)CC1c3cc(c(OC)cc3CCN1C)Oc1c(OC)c(OC)cc3c1C(C2)N(C)CC3` (stereo not given), in the assay with RAW-Dual [2] (setting [5]), the “IRF Lucia reporter activity” value came to 1.07.

`Cn1c(=O)cc(N2CCCC(N)C2)n(Cc2cc(F)ccc2C#N)c1=O.O=C(O)CCC(=O)O` (stereo not given): the “IRF Lucia reporter activity” value with RAW-Dual [2] (setting [5]) is 1.13.

For `Cn1c(=O)cc(N2CCCC(N)C2)n(Cc2cc(F)ccc2C#N)c1=O.O=C(O)CCC(=O)O` (stereo not given) (library stock concentration (final ~1000-fold dilution): 10 mM), the “IRF Lucia reporter activity” value with RAW-Dual [1] (setting [4]) is 1.04; in the assay on RAW-Dual [1] (agonist: LPS (TLR4) 0.1 ug/mL), 1.26.

`CCC(C)CC(C)CCCCCCCCC(=O)NC1CC(O)C(NCCN)NC(=O)C2C(O)CCN2C(=O)C(C(O)CCN)NC(=O)C(C(O)C(O)c2ccc(O)cc2)NC(=O)C2CC(O)CN2C(=O)C(C(C)O)NC1=O` (stereo not given) (library stock concentration (final ~1000-fold dilution): 10 mM water): the “IRF Lucia reporter activity” value turned out to be 0.923 in the assay on RAW-Dual [1] (setting [4]) and 0.909 in the assay on RAW-Dual [1] (agonist: LPS (TLR4) 0.1 ug/mL).

Turning to `CCC(C)CC(C)CCCCCCCCC(=O)NC1CC(O)C(NCCN)NC(=O)C2C(O)CCN2C(=O)C(C(O)CCN)NC(=O)C(C(O)C(O)c2ccc(O)cc2)NC(=O)C2CC(O)CN2C(=O)C(C(C)O)NC1=O` (stereo not given), the “IRF Lucia reporter activity” value in the assay on RAW-Dual [2] (library stock concentration (final ~1000-fold dilution): 10 mM water, cytotoxicity flag (confluency mask): not cytotoxic) is 1.21.

On to `Cn1cnc2c(F)c(Nc3ccc(Br)cc3F)c(C(=O)NOCCO)cc21` (library stock concentration (final ~1000-fold dilution): 10 mM), for which the “IRF Lucia reporter activity” value in the assay on RAW-Dual [1] (setting [4]) turned out to be 0.728; in the assay with RAW-Dual [1] (agonist: LPS (TLR4) 0.1 ug/mL), 2.67.

`Cn1cnc2c(F)c(Nc3ccc(Br)cc3Cl)c(C(=O)NOCCO)cc21` (library stock concentration (final ~1000-fold dilution): 10 mM): the “IRF Lucia reporter activity” value with RAW-Dual [1] (setting [4]) worked out at 0.69; in the assay on RAW-Dual [1] (agonist: LPS (TLR4) 0.1 ug/mL), 3.1.

As for `Cn1cnc2c(F)c(Nc3ccc(Br)cc3Cl)c(C(=O)NOCCO)cc21`, the “IRF Lucia reporter activity” value in the assay on RAW-Dual [2] (setting [5]) was 2.77.

Consider `Cn1cnc2c(F)c(Nc3ccc(Br)cc3F)c(C(=O)NOCCO)cc21`, for which the “IRF Lucia reporter activity” value with RAW-Dual [2] (setting [5]) amounted to 2.67.

For the compound `COCCOc1nc(N)c2[nH]c(=O)n(Cc3ccc(C(=O)O)cc3)c2n1` (library stock concentration (final ~1000-fold dilution): 10 mM), the entries for the “IRF Lucia reporter activity” value with RAW-Dual [1] (setting [4]) and in the assay with RAW-Dual [1] (agonist: LPS (TLR4) 0.1 ug/mL) were 1.54 and 1.06, respectively.

In the case of `COC(C(=O)N1Cc2[nH]nc(NC(=O)c3ccc(N4CCN(C)CC4)cc3)c2C1)c1ccccc1` (stereo not given) (library stock concentration (final ~1000-fold dilution): 10 mM), the “IRF Lucia reporter activity” value with RAW-Dual [1] (setting [4]) amounted to 0.149; in the assay on RAW-Dual [1] (agonist: LPS (TLR4) 0.1 ug/mL), 0.162.

`COC(C(=O)N1Cc2[nH]nc(NC(=O)c3ccc(N4CCN(C)CC4)cc3)c2C1)c1ccccc1` (stereo not given): in the assay on RAW-Dual [2] (setting [5]), the “IRF Lucia reporter activity” value came to 0.147.

With `Cn1cncc1C(N)(c1ccc(Cl)cc1)c1ccc2c(c1)c(-c1cccc(Cl)c1)cc(=O)n2C` (stereo not given) (library stock concentration (final ~1000-fold dilution): 10 mM), the “IRF Lucia reporter activity” value was found to be 0.374 with RAW-Dual [3] (setting [4]) and 0.641 in the assay with RAW-Dual [3] (agonist: LPS (TLR4) 0.1 ug/mL).

For `Cn1cncc1C(N)(c1ccc(Cl)cc1)c1ccc2c(c1)c(-c1cccc(Cl)c1)cc(=O)n2C` (stereo not given), the “IRF Lucia reporter activity” value in the assay with RAW-Dual [2] (library stock concentration (final ~1000-fold dilution): 10 mM, cytotoxicity flag (confluency mask): cytotoxic (confluency <70% of control)) turned out to be 0.481.

Regarding `COC(=O)NC(C(=O)N1CC2(CC2)CC1c1ncc(-c2ccc3c(c2)C(F)(F)c2cc(-c4ccc5nc(C6C7CCC(C7)N6C(=O)C(NC(=O)OC)C(C)C)[nH]c5c4)ccc2-3)[nH]1)C(C)C` (stereo not given) (library stock concentration (final ~1000-fold dilution): 10 mM), the “IRF Lucia reporter activity” value turned out to be 0.913 in the assay with RAW-Dual [1] (setting [4]) and 1.23 in the assay with RAW-Dual [1] (agonist: LPS (TLR4) 0.1 ug/mL).

As to `COCC1CC(c2ncc(-c3ccc4c(c3)COc3cc5c(ccc6[nH]c(C7CCC(C)N7C(=O)C(NC(=O)OC)C(C)C)nc65)cc3-4)[nH]2)N(C(=O)C(NC(=O)OC)c2ccccc2)C1` (stereo not given), the “IRF Lucia reporter activity” value in the assay on RAW-Dual [2] (setting [5]) is 0.857.

As for `COC(=O)NC(C(=O)N1CCCC1C(=O)Nc1ccc(C2CCC(c3ccc(NC(=O)C4CCCN4C(=O)C(NC(=O)OC)C(C)C)cc3)N2c2ccc(C(C)(C)C)cc2)cc1)C(C)C` (stereo not given), the “IRF Lucia reporter activity” value with RAW-Dual [2] (setting [5]) amounted to 0.973.

As for `COC(=O)NC(C(=O)N1CC2(CC2)CC1c1ncc(-c2ccc3c(c2)C(F)(F)c2cc(-c4ccc5nc(C6C7CCC(C7)N6C(=O)C(NC(=O)OC)C(C)C)[nH]c5c4)ccc2-3)[nH]1)C(C)C` (stereo not given), in the assay on RAW-Dual [2] (setting [5]), the “IRF Lucia reporter activity” value is 0.979.

Take `COC(=O)NC(C(=O)N1CCCC1c1ncc(-c2ccc(-c3ccc(-c4cnc(C5CCCN5C(=O)C(NC(=O)OC)C(C)C)[nH]4)cc3)cc2)[nH]1)C(C)C` (stereo not given): the “IRF Lucia reporter activity” value in the assay on RAW-Dual [2] (setting [5]) amounted to 3.26.

Turning to `COC(=O)NC(C(=O)N1CCCC1c1ncc(-c2ccc3c(c2)OC(c2ccccc2)n2c-3cc3cc(-c4cnc(C5CCCN5C(=O)C(NC(=O)OC)C(C)C)[nH]4)ccc32)[nH]1)C(C)C` (stereo not given) (library stock concentration (final ~1000-fold dilution): 10 mM), the “IRF Lucia reporter activity” value is 1.07 with RAW-Dual [1] (setting [4]) and 1.16 with RAW-Dual [1] (agonist: LPS (TLR4) 0.1 ug/mL).

With `COC(=O)NC(C(=O)N1CCCC1C(=O)Nc1ccc(C2CCC(c3ccc(NC(=O)C4CCCN4C(=O)C(NC(=O)OC)C(C)C)cc3)N2c2ccc(C(C)(C)C)cc2)cc1)C(C)C` (stereo not given) (library stock concentration (final ~1000-fold dilution): 10 mM), the “IRF Lucia reporter activity” value with RAW-Dual [1] (setting [4]) was 0.995; with RAW-Dual [1] (agonist: LPS (TLR4) 0.1 ug/mL), 1.21.

For `COC(=O)NC(C(=O)N1CCCC1c1ncc(-c2ccc(-c3ccc(-c4cnc(C5CCCN5C(=O)C(NC(=O)OC)C(C)C)[nH]4)cc3)cc2)[nH]1)C(C)C` (stereo not given) (library stock concentration (final ~1000-fold dilution): 10 mM), the figures for the “IRF Lucia reporter activity” value in the assay on RAW-Dual [1] (setting [4]) and with RAW-Dual [1] (agonist: LPS (TLR4) 0.1 ug/mL) were 1.04 and 4.15, respectively.
